# Test results: the supplement of paper PMC10849652
# Of roughly 7,900 targets only a part is listed; those with a hit were picked by preference. About 0.6% of all pairs of compound and target were hits. Unmarked numbers belong to inactive results.
# Compound: CC(C)(O)CC(=O)NCCn1ccc2ncnc(Nc3ccc(Oc4cccc(C(F)(F)F)c4)c(Cl)c3)c21
# Test: log2 fold change, soluble protein after heating vs DMSO (PISA); higher = thermal stabilisation; K562 cells, 10 uM, 30 min; active = over 0.2 and 3.5 SD of the protein, either way, in both replicates (recomputed)
# Procedure, shortened: (§1)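 Quantification of soluble protein used TMTpro 16plex LC-MS/MS, with channel sums equalised. Samples were the supernatant after 21,000xg for 90 min of pooled aliquots from K562 cells (2×10^6 cells/mL) treated with 10 μM compound for 30 min, heated for 3 min over 48°C-58°C, and extracted in PBS with 0.5% NP-40 at 4°C. Values, from duplicates, describe thermal stability against control samples on a log2 fold-change scale.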
# UniProt P21283, sequence (P21283 whole entry, looked up): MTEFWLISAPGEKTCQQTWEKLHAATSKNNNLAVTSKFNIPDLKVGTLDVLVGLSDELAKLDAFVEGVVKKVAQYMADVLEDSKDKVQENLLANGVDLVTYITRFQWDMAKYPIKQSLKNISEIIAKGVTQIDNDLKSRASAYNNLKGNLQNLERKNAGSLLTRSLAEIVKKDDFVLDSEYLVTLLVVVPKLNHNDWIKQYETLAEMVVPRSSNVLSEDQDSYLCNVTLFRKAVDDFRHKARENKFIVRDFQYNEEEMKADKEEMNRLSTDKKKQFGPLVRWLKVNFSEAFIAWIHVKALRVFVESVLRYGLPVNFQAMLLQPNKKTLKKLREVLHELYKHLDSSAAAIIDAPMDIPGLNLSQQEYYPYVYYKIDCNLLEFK
# UniProt O95433, sequence (O95433 whole entry, looked up): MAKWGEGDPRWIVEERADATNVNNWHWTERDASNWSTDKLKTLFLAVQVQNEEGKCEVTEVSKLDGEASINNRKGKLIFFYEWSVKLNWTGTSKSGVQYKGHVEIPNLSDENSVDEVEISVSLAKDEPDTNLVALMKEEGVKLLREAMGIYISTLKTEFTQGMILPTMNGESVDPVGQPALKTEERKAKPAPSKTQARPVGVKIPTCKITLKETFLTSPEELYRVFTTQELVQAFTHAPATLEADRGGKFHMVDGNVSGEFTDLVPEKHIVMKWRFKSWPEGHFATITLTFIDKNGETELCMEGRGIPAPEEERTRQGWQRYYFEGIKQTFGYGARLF
# UniProt Q9Y6D6, sequence (Q9Y6D6 whole entry, looked up): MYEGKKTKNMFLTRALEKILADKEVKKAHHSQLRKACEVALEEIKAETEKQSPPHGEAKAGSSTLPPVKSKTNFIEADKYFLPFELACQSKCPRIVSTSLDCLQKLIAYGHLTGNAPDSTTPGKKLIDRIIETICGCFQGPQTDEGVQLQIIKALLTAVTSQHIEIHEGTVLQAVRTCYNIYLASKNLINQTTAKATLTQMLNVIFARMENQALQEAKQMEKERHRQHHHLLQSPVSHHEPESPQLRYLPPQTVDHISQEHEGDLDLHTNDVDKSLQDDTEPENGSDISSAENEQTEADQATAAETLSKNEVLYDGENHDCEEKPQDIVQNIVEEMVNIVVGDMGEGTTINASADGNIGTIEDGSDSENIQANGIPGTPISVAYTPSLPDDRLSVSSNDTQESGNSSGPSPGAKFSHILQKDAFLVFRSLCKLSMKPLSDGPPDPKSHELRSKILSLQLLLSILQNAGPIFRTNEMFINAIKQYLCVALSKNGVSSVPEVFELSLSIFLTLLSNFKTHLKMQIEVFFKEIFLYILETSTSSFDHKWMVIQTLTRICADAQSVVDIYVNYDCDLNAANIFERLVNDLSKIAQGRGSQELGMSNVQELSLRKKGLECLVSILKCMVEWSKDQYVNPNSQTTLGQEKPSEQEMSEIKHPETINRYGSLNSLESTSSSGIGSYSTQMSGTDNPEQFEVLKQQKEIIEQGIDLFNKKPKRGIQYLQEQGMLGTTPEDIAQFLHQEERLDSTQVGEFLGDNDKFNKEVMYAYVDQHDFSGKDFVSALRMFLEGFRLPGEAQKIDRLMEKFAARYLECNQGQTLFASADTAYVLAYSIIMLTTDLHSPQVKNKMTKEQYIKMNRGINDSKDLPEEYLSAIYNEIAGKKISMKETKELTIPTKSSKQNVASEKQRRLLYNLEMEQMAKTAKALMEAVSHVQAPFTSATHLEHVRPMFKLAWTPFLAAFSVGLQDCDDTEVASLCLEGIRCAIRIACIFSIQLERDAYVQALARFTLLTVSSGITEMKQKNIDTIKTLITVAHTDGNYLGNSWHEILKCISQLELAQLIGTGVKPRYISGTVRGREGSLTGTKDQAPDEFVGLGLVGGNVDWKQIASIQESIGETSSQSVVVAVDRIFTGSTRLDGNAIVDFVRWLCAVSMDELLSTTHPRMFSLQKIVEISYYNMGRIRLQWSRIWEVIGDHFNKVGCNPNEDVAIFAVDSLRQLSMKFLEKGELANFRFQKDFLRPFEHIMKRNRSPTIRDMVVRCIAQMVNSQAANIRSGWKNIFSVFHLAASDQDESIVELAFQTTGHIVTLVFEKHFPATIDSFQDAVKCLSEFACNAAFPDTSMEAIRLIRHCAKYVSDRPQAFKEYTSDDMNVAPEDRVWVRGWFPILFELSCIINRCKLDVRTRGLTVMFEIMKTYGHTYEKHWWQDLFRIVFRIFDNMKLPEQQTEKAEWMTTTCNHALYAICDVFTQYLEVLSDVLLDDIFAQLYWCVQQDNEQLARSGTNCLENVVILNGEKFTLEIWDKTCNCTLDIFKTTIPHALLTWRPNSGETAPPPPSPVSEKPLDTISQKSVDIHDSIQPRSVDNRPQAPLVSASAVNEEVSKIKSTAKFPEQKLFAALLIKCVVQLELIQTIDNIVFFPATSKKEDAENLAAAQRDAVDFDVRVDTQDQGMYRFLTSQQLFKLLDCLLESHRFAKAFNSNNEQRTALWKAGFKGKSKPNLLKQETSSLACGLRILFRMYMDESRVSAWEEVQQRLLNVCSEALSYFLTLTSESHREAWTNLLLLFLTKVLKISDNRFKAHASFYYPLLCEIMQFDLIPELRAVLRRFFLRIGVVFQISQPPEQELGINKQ
# UniProt P10398, sequence (P10398 whole entry, looked up): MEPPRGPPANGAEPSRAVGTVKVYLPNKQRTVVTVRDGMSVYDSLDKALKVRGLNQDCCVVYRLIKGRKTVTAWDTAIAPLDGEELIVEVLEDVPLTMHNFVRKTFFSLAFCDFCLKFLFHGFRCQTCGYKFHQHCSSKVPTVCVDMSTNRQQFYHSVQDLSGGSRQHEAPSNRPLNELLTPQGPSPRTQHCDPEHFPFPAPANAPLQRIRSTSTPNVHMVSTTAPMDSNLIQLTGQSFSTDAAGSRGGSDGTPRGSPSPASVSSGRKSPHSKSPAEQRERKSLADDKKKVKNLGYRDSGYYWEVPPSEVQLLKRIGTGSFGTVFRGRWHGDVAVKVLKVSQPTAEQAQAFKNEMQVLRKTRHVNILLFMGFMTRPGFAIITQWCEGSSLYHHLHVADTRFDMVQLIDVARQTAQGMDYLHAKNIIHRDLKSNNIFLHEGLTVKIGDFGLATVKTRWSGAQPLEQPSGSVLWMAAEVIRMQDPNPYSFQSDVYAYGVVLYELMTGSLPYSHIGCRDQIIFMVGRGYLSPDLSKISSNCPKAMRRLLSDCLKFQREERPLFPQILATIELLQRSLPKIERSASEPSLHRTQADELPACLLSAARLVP
# UniProt P49189, sequence (P49189 whole entry, looked up): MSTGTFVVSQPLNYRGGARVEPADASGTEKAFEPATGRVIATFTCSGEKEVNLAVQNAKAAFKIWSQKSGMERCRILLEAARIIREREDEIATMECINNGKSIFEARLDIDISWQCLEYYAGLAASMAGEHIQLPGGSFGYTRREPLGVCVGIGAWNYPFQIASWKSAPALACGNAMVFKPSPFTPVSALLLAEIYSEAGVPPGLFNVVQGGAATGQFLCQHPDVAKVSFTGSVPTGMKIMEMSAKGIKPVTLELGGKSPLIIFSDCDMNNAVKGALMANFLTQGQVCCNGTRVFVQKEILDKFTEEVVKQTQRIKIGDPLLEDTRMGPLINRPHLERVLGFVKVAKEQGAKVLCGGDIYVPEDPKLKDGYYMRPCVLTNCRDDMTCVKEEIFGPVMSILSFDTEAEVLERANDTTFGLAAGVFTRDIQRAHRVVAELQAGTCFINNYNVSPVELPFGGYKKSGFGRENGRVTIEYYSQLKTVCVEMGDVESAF
# UniProt P33121, sequence (P33121 whole entry, looked up): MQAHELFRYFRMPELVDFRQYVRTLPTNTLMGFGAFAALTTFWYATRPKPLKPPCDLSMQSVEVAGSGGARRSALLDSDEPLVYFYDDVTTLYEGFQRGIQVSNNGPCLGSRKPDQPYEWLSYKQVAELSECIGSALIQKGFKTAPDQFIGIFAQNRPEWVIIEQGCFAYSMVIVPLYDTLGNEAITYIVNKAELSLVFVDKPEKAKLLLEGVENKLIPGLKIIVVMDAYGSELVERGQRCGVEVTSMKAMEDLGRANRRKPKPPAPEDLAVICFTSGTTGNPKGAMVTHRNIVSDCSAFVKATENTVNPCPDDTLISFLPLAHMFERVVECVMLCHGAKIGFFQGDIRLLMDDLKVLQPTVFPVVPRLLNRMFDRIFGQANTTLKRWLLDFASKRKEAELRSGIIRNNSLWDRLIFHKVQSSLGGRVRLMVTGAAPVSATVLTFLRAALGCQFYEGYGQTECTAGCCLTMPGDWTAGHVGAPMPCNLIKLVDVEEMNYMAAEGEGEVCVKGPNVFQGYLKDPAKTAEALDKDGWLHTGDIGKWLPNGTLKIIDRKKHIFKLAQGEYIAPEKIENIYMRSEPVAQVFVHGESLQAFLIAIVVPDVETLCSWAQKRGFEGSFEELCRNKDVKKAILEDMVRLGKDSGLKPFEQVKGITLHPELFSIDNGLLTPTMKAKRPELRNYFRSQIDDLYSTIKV
# UniProt P42025, sequence (P42025 whole entry, looked up): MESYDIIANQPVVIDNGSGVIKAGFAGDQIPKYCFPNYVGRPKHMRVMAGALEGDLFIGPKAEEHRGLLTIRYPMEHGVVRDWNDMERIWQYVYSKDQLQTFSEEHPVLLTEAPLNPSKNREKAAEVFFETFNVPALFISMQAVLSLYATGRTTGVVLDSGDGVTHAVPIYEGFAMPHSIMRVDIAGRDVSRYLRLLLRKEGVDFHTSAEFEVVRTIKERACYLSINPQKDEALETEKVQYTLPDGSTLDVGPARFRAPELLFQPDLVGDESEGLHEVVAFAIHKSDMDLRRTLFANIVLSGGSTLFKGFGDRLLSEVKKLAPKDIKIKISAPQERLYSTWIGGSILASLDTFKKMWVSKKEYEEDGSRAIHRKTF
# UniProt P55957, sequence (P55957 whole entry, looked up): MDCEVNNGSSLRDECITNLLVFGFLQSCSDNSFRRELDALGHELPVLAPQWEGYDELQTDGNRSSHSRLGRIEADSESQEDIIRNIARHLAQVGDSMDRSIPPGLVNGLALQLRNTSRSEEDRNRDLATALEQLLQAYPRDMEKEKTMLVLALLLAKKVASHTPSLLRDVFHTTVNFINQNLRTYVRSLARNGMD
row,Target,log2 fold change
1,AHSA1 (UniProt O95433),-0.022
2,AARS2 (UniProt Q5JTZ9),-0.099
3,APOB (UniProt P04114),-0.295
4,ABCA4 (UniProt P78363),-0.047
5,ANAPC2 (UniProt Q9UJX6),-0.025
6,ATP12A isoform 2 (UniProt P54707),-0.036
7,BRD8 (UniProt Q9H0E9),-0.012
8,ATP6V1C1 (UniProt P21283),0.039
9,BMP2K (UniProt Q9NSY1),-0.028
10,ALDH9A1 isoform 3 (UniProt P49189),-0.004
11,ARFGAP2 (UniProt Q8N6H7),-0.032
12,BRAP (UniProt Q7Z569),-0.016
13,AP2S1 (UniProt P53680),-0.003
14,AHCYL1 (UniProt O43865),-0.016
15,ADAM15 (UniProt Q13444),0.008
16,BUB1B isoform 3 (UniProt O60566),-0.089
17,AP2A1 (UniProt O95782),0.027
18,BPHL (UniProt Q86WA6),-0.023

row,Target,log2 fold change
1,ARAF (UniProt P10398),-0.064
2,ATAD3B (UniProt Q5T9A4),-0.011
3,ATG9A (UniProt Q7Z3C6),-0.056
4,AURKA (UniProt O14965),-0.056
5,BID isoform 2 (UniProt P55957),-0.053
6,ATP9B (UniProt O43861),-0.054
7,ARFGEF1 (UniProt Q9Y6D6),-0.018
8,ATP6V0A1 isoform 3 (UniProt Q93050),0.019
9,AMD1 (UniProt P17707),-0.031
10,ATL2 (UniProt Q8NHH9),-0.087
11,ALDH18A1 (UniProt P54886),-0.497 (active)
12,ACTR1B (UniProt P42025),-0.065
13,BZW2 (UniProt Q9Y6E2),-0.121
14,ACSL5 isoform 3 (UniProt Q9ULC5),0.014
15,ACSL1 (UniProt P33121),0.01
16,ATIC (UniProt P31939),0
17,ADD1 isoform 3 (UniProt P35611),-0.008
18,ACAD9 (UniProt Q9H845),0.007

# Compound: CC(C)C1=C2N=C(C=C(N2N=C1)NCC3=CC=CC=C3)NCCCCCCN
# Test: as above
# Procedure, shortened: as §1
row,Target,log2 fold change
1,AHSA1 (UniProt O95433),-0.038
2,AARS2 (UniProt Q5JTZ9),-0.15
3,APOB (UniProt P04114),-0.438
4,ABCA4 (UniProt P78363),0.127
5,ANAPC2 (UniProt Q9UJX6),-0.083
6,ATP12A isoform 2 (UniProt P54707),0.162
7,BRD8 (UniProt Q9H0E9),-0.013
8,ATP6V1C1 (UniProt P21283),-0.008
9,BMP2K (UniProt Q9NSY1),-0.027
10,ALDH9A1 isoform 3 (UniProt P49189),0.019
11,ARFGAP2 (UniProt Q8N6H7),0.062
12,BRAP (UniProt Q7Z569),-0.11
13,AP2S1 (UniProt P53680),0.028
14,AHCYL1 (UniProt O43865),0.014
15,ADAM15 (UniProt Q13444),0.14
16,BUB1B isoform 3 (UniProt O60566),-0.098
17,AP2A1 (UniProt O95782),0.023
18,BPHL (UniProt Q86WA6),0.123

row,Target,log2 fold change
1,ARAF (UniProt P10398),-0.056
2,ATAD3B (UniProt Q5T9A4),-0.472 (active)
3,ATG9A (UniProt Q7Z3C6),-0.176
4,AURKA (UniProt O14965),-0.128
5,BID isoform 2 (UniProt P55957),0.105
6,ATP9B (UniProt O43861),-0.071
7,ARFGEF1 (UniProt Q9Y6D6),0.051
8,ATP6V0A1 isoform 3 (UniProt Q93050),-0.463 (active)
9,AMD1 (UniProt P17707),-0.073
10,ATL2 (UniProt Q8NHH9),0.054
11,ALDH18A1 (UniProt P54886),-0.269
12,ACTR1B (UniProt P42025),0.042
13,BZW2 (UniProt Q9Y6E2),-0.163
14,ACSL5 isoform 3 (UniProt Q9ULC5),-0.354 (active)
15,ACSL1 (UniProt P33121),-0.243 (active)
16,ATIC (UniProt P31939),0.079
17,ADD1 isoform 3 (UniProt P35611),0.038
18,ACAD9 (UniProt Q9H845),0.002
